Common to all, as to assay: PBM binding z-score (relative to random genomic background probes); higher = stronger binding; sequences stand for … in GC…GCGATTGACAGCGTAGAATGAAGG
Assay [1] deals with FXR:RXRa (NR concentration 270 nM, RXRa partner concentration 90 nM). Summed up: (§1)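 Custom Agilent 4×180K protein-binding microarrays carried double-stranded probes. Their 34-nt variable regions held direct-repeat seeds, single-nucleotide variants, half-site ablations and random human genomic background sequences. Arrays were incubated 1 h with ligand-free nuclear receptor dimers in PBS pH 7.4, 2% milk, 0.02% Triton X-100, 1 mM DTT, 0.2 mg/mL BSA and 0.4 mg/ml salmon testes DNA. Antibodies against each partner (one per run) detected binding, and scanned fluorescence was regression-normalized. Binding z-scores use random background probes as reference.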

Assay [2] has as its system LXRa:RXRa (NR concentration 270 nM, RXRa partner concentration 90 nM). Summed up:
as §1

Assay [3] has as its system LXRa homodimer (NR concentration 270 nM). Summed up:
as §1

The subject of assay [4] is LXRb:RXRa (NR concentration 270 nM, RXRa partner concentration 90 nM). Summed up:
as §1

For assay [5], the system named is LXRb homodimer (NR concentration 270 nM). Summed up:
as §1

Assay [6] deals with PPARa:RXRa (NR concentration 270 nM, RXRa partner concentration 90 nM). Summed up: as §1
The test system of assay [7] is PPARg:RXRa (NR concentration 180 nM, RXRa partner concentration 90 nM). Summed up: as §1
The test system of assay [8] is PPARg:RXRa 270nM:90nM, anti-RXR (NR concentration 270 nM, RXRa partner concentration 90 nM). Summed up:
as §1

The test system of assay [9] is PPARg:RXRa 30nM:10nM, anti-RXR (NR concentration 30 nM, RXRa partner concentration 10 nM). Summed up:
as §1

For assay [10], the system named is PPARg:RXRa 90nM:30nM, anti-RXR (NR concentration 90 nM, RXRa partner concentration 30 nM). Summed up: as §1
Assay [11] concerns PPARg:RXRa DBDmut IVT, anti-RXR (DBD mutation: RXRa K156A/R161A, NR concentration 270 nM, RXRa partner concentration 90 nM). Summed up:
as §1

Assay [12] deals with PPARg:RXRa IVT, anti-PPARg (NR concentration 270 nM, RXRa partner concentration 90 nM). Put shortly: as §1
Assay [13] concerns PPARg DBDmut:RXRa IVT, anti-PPARg (DBD mutation: PPARg1 K132A/R137A, NR concentration 270 nM, RXRa partner concentration 90 nM). Summed up: as §1
The test system of assay [14] is PPARg DBDmut IVT, anti-PPARg (DBD mutation: PPARg1 K132A/R137A, NR concentration 270 nM). Summed up:
as §1

Assay [15] has as its system PPARg homodimer (NR concentration 180 nM). Put shortly: as §1
The test system of assay [16] is PXR:RXRa (NR concentration 270 nM, RXRa partner concentration 90 nM). Summed up:
as §1

Assay [17] deals with PXR homodimer (NR concentration 270 nM). Summed up: as §1
The test system of assay [18] is RARa:RXR (NR concentration 270 nM, RXRa partner concentration 90 nM). Put shortly:
as §1

In assay [19] the test system is RARa homodimer (NR concentration 270 nM). Put shortly:
as §1

Assay [20] has as its system RARb:RXRa (NR concentration 270 nM, RXRa partner concentration 90 nM). Put shortly: as §1

As for ACTTACGGGTCAACGAGGTTATACCACGCGTATA, the PBM binding z-score amounted to 6.87 in assay [1]; 5.39 in assay [2]; 1.14 in assay [3]; 4.59 in assay [4]; 0.838 in assay [5]; 5.83 in assay [6]. The PBM binding z-score in [7] worked out at 5.59; in [8] it was 5.57; in assay [9], 1.82; in assay [10], 4.26; in [11], 3.73; in assay [12], 3.99. In addition, the PBM binding z-score in assay [13] was 1.8; in [14] it was 1.74; in assay [15], 2.9; in [16] it was 5.43; in assay [17], 4.36; in assay [18] it was 5.72. The PBM binding z-score was found to be 1.26 in assay [19] and 4.34 in [20].
Take CGAACTAGGTCACCGGAAGGTCAAAGTCCGCATG: the PBM binding z-score came to 6.15 in assay [1]; 5.95 in assay [2]; 4.65 in [3]; 5.17 in assay [4]; 0.515 in [5]; 6.04 in assay [6]. Moreover, the PBM binding z-score in assay [7] stood at 9.75; in [8], 7.7; in assay [9] it was 5.33; in assay [10], 7.57; in assay [11] it was 7.98; in assay [12], 8.54. In addition, the PBM binding z-score in [13] came out at 0.875; in assay [14] it was 0.855; in [15] it was 8.74; in assay [16], 5.95; in assay [17], 2.08; in assay [18] it was 7.52. For the same sequence, the figures for the PBM binding z-score in assay [19] and in assay [20] were 2.97 and 5.2, respectively.
Turning to ATCTATAGGTAACAAGTTCAGTGAAAGAGAGGAC, the PBM binding z-score is 0.766 in assay [1]; 1.11 in assay [2]; 0.709 in assay [3]; 0.927 in assay [4]; 0.629 in assay [5]; 1.64 in assay [6]. Also, the PBM binding z-score in assay [7] was determined as 1.46; in assay [8], 1.66; in assay [9], 0.781; in assay [10], 1.46; in [11], 2.14; in assay [12], 1.83. Further, the PBM binding z-score in [13] is 1.5; in [14] it was 1.51; in assay [15], 1.15; in assay [16] it was 1.72; in assay [17] it was 1.68; in assay [18] it was 1.74. Also, the PBM binding z-score stood at 1.48 in assay [19] and 1.72 in [20].
Take ACTATTAGTTGACTTAGGGCGACCGATACGACGC: the PBM binding z-score in [1] is 0.233; in assay [2], -0.0475; in assay [3], -0.0351; in [4] it was -0.0198; in [5], 0.794; in assay [6], -0.104. For the same sequence, the PBM binding z-score is 0.88 in [7]; 0.00253 in assay [8]; 0.295 in assay [9]; 0.183 in assay [10]; 0.407 in assay [11]; 0.174 in assay [12]. Further, the PBM binding z-score in assay [13] was 1.73; in [14], 1.51; in assay [15], 0.828; in [16], -0.0513; in assay [17] it was 0.0652; in assay [18], 0.194. For the same sequence, the PBM binding z-score worked out at 0.515 in assay [19] and 0.512 in assay [20].
On to TCTTGTAGATCAATATAGGTTAAGAAAGTGCGCT, for which the PBM binding z-score in assay [1] is 0.801; in assay [2] it was 2.72; in [3] it was 0.469; in assay [4], 1.28; in [5] it was 0.58; in [6], 1.97. Besides, the PBM binding z-score in assay [7] is 0.81; in [8], 2.09; in [9], 3.36; in assay [10], 2.56; in assay [11] it was 2.95; in assay [12], 2.98. The PBM binding z-score in assay [13] came to 1.55; in assay [14] it was 1.13; in assay [15] it was 0.797; in assay [16], 1.67; in [17] it was 0.304; in [18], 1.4. The PBM binding z-score in assay [19] stood at 1.22; in assay [20] it was 0.676.
Consider ATATGTAGGTTACATCCGTGTCATTCAGGCTATG, for which the PBM binding z-score turned out to be 0.799 in [1]; 4.06 in [2]; 0.794 in assay [3]; 1.81 in assay [4]; 0.59 in assay [5]; 3.6 in assay [6]. For the same sequence, the PBM binding z-score in assay [7] was 5.07; in [8], 4.33; in assay [9], 1.88; in assay [10] it was 3.27; in assay [11] it was 7.68; in [12] it was 7.5. The PBM binding z-score in assay [13] worked out at 2.03; in [14], 4.51; in [15], 1.36; in assay [16] it was 0.878; in assay [17], 0.202; in assay [18], 0.935. Also, the PBM binding z-score in assay [19] amounted to 0.528; in [20], 1.28.

The values above are taken from the supplement of paper PMC6555819.
